Outcome and AC50 data for three molecules are collected here from PubChem BioAssay (EPA / NIEHS).

Calls of active or inactive are those of the source. The calls were made as follows: active = hit-call score of the fitted dose curve at least 0.9, where 1 is the maximum; inactive = score below 0.9.

Common to all, as to conditions: mRNA level, 48 h; actives raise or lower the signal
Read-out in assay [1]: Paternally Expressed 10 (PEG10), PEG10 (gene 23089)
Nature of the assay: LTEA_HepaRG_PEG10: Life Technologies and Expression Analysis (LTEA) Assay for Paternally Expressed 10 (PEG10) using HepaRG (AID 2283520). The gist of the method:
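Human HepaRG cultures are dosed for 48 h across an eight-point half-log series starting at 100 uM, with 0.5% DMSO as vehicle and baseline. Gain or loss of PEG10 transcript is measured by qRT-PCR and fitted in both directions.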

Read-out in assay [2]: Nuclear factor NF-kappa-B p105 subunit (Homo sapiens) (UniProt P19838)
Put plainly: LTEA_HepaRG_NFKB1: Life Technologies and Expression Analysis (LTEA) Assay for Nuclear Factor Kappa B Subunit 1 (NFKB1) using HepaRG (AID 2283521).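 As to Outcome: differentiated human HepaRG liver cells in serum-free induction medium; TaqMan qRT-PCR transcript normalised to ACTB GAPDH and POLR2A housekeeping genes.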 The gist of the method: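 HepaRG, 48 h exposure; 8-pt half-log series from 100 uM in 0.5% DMSO; duplicates. Readout: NFKB1 mRNA by qRT-PCR (Fluidigm arrays), housekeeping-normalized. Gain/loss fit vs DMSO baseline.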

Read-out in assay [3]: Protein phosphatase 2A (PPP2R4), PTPA (gene 5524)
Nature of the assay: LTEA_HepaRG_PPP2R4: Life Technologies and Expression Analysis (LTEA) Assay for Protein phosphatase 2A (PPP2R4) using HepaRG (AID 2283522). The gist of the method: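 Cells were plated, cultured 48 h, switched to serum-free induction medium, then dosed for 48 h (8 points, max 100 uM, 0.5% DMSO). RNA was isolated and PPP2R4 expression measured by TaqMan qRT-PCR.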

Read-out in assay [4]: Phosphatase and tensin (PTEN), PTEN (gene 5728)
Put plainly: LTEA_HepaRG_PTEN: Life Technologies and Expression Analysis (LTEA) Assay for Phosphatase and tensin (PTEN) using HepaRG (AID 2283523). In a few lines: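 HepaRG, 48 h exposure, 8-pt half-log series from 100 uM top, 0.5% DMSO vehicle, duplicates. Readout: Fluidigm qRT-PCR of PTEN transcript; housekeeping normalization (ACTB, GAPDH, POLR2A). Gain or loss fitted relative to DMSO baseline.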

Read-out in assay [5]: solute carrier (SLC22A1), SLC22A1 (gene 6580)
Nature of the assay: LTEA_HepaRG_SLC22A1: Life Technologies and Expression Analysis (LTEA) Assay for solute carrier (SLC22A1) using HepaRG (AID 2283524).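 As to AC50: differentiated human HepaRG liver cells in serum-free induction medium.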 In a few lines: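 qRT-PCR readout (TaqMan, Fluidigm arrays) of SLC22A1 transcript, normalized to three housekeeping genes; bidirectional curve fit relative to 0.5% DMSO vehicle. Differentiated human HepaRG cells, 48 h chemical exposure, top concentration 100 uM, half-log steps, eight points.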

Read-out in assay [6]: Pyruvate Dehydrogenase Kinase 4 (PDK4), PDK4 (gene 5166)
Nature of the assay: LTEA_HepaRG_PDK4: Life Technologies and Expression Analysis (LTEA) Assay for Pyruvate Dehydrogenase Kinase 4 (PDK4) using HepaRG (AID 2283525). The gist of the method:
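HepaRG (human liver line), 48 h chemical exposure, 8-pt half-log CRC top 100 uM, 0.5% DMSO vehicle, duplicates. Readout: TaqMan qRT-PCR of PDK4 mRNA, housekeeping-normalized; gain/loss fit relative to DMSO baseline.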

Read-out in assay [7]: NAD(P)H dehydrogenase [quinone] 1 (NQO1), NQO1 (gene 1728)
Put plainly: LTEA_HepaRG_NQO1: Life Technologies and Expression Analysis (LTEA) Assay for NAD(P)H dehydrogenase [quinone] 1 (NQO1) using HepaRG (AID 2283526). The gist of the method:
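Transcript induction or suppression is quantified by qRT-PCR in human HepaRG liver cells dosed for 48 hours. Eight half-log concentrations topping at 100 uM are used, with 0.5% DMSO as vehicle and baseline.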

Read-out in assay [8]: Nuclear factor erythroid 2-related factor 2 (Homo sapiens) (UniProt Q16236)
Put plainly: LTEA_HepaRG_NFE2L2: Life Technologies and Expression Analysis (LTEA) Assay for Nuclear factor erythroid 2-related factor 2 (NFE2L2) Transcription Factor using HepaRG (AID 2283527).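 Also: TaqMan qRT-PCR transcript level normalised to ACTB GAPDH and POLR2A housekeeping genes.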 The gist of the method: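 HepaRG, 48 h dosing, 8-pt half-log series from 100 uM in 0.5% DMSO, duplicates. Read-out: NFE2L2 mRNA by qRT-PCR (ACTB/GAPDH/POLR2A normalization). Bidirectional curve fit vs DMSO baseline.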

Read-out in assay [9]: succinate dehydrogenase complex iron sulfur subunit B (SDHB), SDHB (gene 6390)
Nature of the assay: LTEA_HepaRG_SDHB: Life Technologies and Expression Analysis (LTEA) Assay for succinate dehydrogenase complex iron sulfur subunit B (SDHB) using HepaRG (AID 2283528). In a few lines: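 Readout is SDHB transcript level by qRT-PCR, normalised to three housekeeping genes and fitted bidirectionally against 0.5% DMSO vehicle. Human HepaRG cells were treated for 48 h at up to 100 uM.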

Read-out in assay [10]: Signal transducer and activator of transcription 3 (Homo sapiens) (UniProt P40763)
Put plainly: LTEA_HepaRG_STAT3: Life Technologies and Expression Analysis (LTEA) Assay for Signal transducer and activator of transcription (STAT3) using HepaRG (AID 2283529). The gist of the method:
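HepaRG, 48 h exposure, 8-pt half-log series (top 100 uM), 0.5% DMSO vehicle, duplicates. Readout: STAT3 transcript by Fluidigm qRT-PCR, housekeeping-normalized; bidirectional fit vs DMSO baseline.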

Read-out in assay [11]: solute carrier (SLCO1B1), SLCO1B1 (gene 10599)
Put plainly: LTEA_HepaRG_SLCO1B1: Life Technologies and Expression Analysis (LTEA) Assay for solute carrier (SLCO1B1) using HepaRG (AID 2283530). The gist of the method:
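HepaRG, serum-free induction medium, 48 h dosing, 8-pt half-log from 100 uM, 0.5% DMSO vehicle, duplicates. Readout: SLCO1B1 mRNA, qRT-PCR, ACTB/GAPDH/POLR2A normalization; up or down fit vs DMSO.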

Read-out in assay [12]: sulfotransferase 2A1 (SULT2A1), SULT2A1 (gene 6822)
Nature of the assay: LTEA_HepaRG_SULT2A1: Life Technologies and Expression Analysis (LTEA) Assay for sulfotransferase 2A1 (SULT2A1) using HepaRG (AID 2283531). In a few lines: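 Transcript levels of SULT2A1, quantified by qRT-PCR and normalized to three housekeeping genes, serve as the readout. Human HepaRG cultures receive test chemicals for 48 h at up to 100 uM in half-log steps, with 0.5% DMSO vehicle.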

Read-out in assay [13]: Transforming Growth Factor (TGFA), TGFA (gene 7039)
Put plainly: LTEA_HepaRG_TGFA: Life Technologies and Expression Analysis (LTEA) Assay for Transforming Growth Factor (TGFA) using HepaRG (AID 2283532). In a few lines: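 qRT-PCR read-out of TGFA transcript, normalized to three housekeeping genes, fitted bidirectionally against 0.5% DMSO baseline. Human HepaRG cultures received chemicals for 48 h at eight half-log concentrations, top 100 uM.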

Read-out in assay [14]: Transforming Growth Factor (TGFB1), TGFB1 (gene 7040)
Put plainly: LTEA_HepaRG_TGFB1: Life Technologies and Expression Analysis (LTEA) Assay for Transforming Growth Factor (TGFB1) Transporter using HepaRG (AID 2283533). In a few lines:
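HepaRG, 48 h post-plating, switched to serum-free induction medium; chemicals 100 uM top, half-log, 8 pts, 0.5% DMSO, dup; 48 h exposure; RNA → Fluidigm TaqMan qRT-PCR; norm ACTB/GAPDH/POLR2A; bidirectional fit vs DMSO.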

Read-out in another assay: TIMP1, TIMP1 (gene 7076)
Nature of the assay: LTEA_HepaRG_TIMP1: Life Technologies and Expression Analysis (LTEA) Assay for TIMP1 using HepaRG (AID 2283534). In a few lines: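 Readout is TIMP1 mRNA level measured by qRT-PCR and normalized to three housekeeping genes. Human HepaRG cells were treated for 48 h in duplicate at eight concentrations up to 100 uM (0.5% DMSO); gain or loss fitted against DMSO.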

Read-out in assay [15]: Tumor necrosis factor receptor 1 (TNFRSF1A), TNFRSF1A (gene 7132)
Nature of the assay: LTEA_HepaRG_TNFRSF1A: Life Technologies and Expression Analysis (LTEA) Assay for Tumor necrosis factor receptor 1 (TNFRSF1A) using HepaRG (AID 2283535). The gist of the method:
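Read-out is TNFRSF1A transcript level by TaqMan qRT-PCR, normalized to three housekeeping genes, scored as gain or loss of signal versus 0.5% DMSO. Human HepaRG cells received test chemicals for 48 h at up to 100 uM (half-log series).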

Read-out in assay [16]: Thyroid Hormone Responsive (THRSP), THRSP (gene 7069)
Put plainly: LTEA_HepaRG_THRSP: Life Technologies and Expression Analysis (LTEA) Assay for Thyroid Hormone Responsive (THRSP) using HepaRG (AID 2283536). In a few lines:
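qRT-PCR read-out (Fluidigm TaqMan), housekeeping-normalized (ACTB/GAPDH/POLR2A). HepaRG, 48 h chemical exposure, 8-pt half-log series from 100 uM in 0.5% DMSO, duplicates. Bidirectional curve fit vs 0.5% DMSO baseline.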

Read-out in assay [17]: Cellular tumor antigen p53 (Homo sapiens) (UniProt P04637)
Nature of the assay: LTEA_HepaRG_TP53: Life Technologies and Expression Analysis (LTEA) Assay for Tumor Protein P53 (TP53) using HepaRG (AID 2283537). In a few lines: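 Read-out is TP53 transcript level by microfluidic qRT-PCR, normalised to three housekeeping genes and fitted bidirectionally against DMSO. Human HepaRG cells received compounds for 48 h, highest concentration 100 uM.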

Read-out in assay [18]: UDP glucuronosyltransferase (UGT1A1), UGT1A1 (gene 54658)
Put plainly: LTEA_HepaRG_UGT1A1: Life Technologies and Expression Analysis (LTEA) Assay for UDP glucuronosyltransferase (UGT1A1) using HepaRG (AID 2283538). The gist of the method:
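Cells are plated, cultured 48 h, switched to serum-free induction medium, then dosed 48 h at eight concentrations (max 100 uM, 0.5% DMSO). RNA is isolated and UGT1A1 expression measured by qRT-PCR; changes versus DMSO are fitted in both directions.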

Read-out in assay [19]: UDP glucuronosyltransferase (UGT1A6), UGT1A6 (gene 54578)
Nature of the assay: LTEA_HepaRG_UGT1A6: Life Technologies and Expression Analysis (LTEA) Assay for UDP glucuronosyltransferase (UGT1A6) using HepaRG (AID 2283539). In a few lines: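 HepaRG, 48 h post-plating switch to serum-free induction medium; chemical 48 h, 100 uM top, half-log x8, duplicate, 0.5% DMSO. Phenobarbital 1mM induction control. UGT1A6 mRNA by TaqMan qRT-PCR; gain/loss fit vs DMSO.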

Sequence of Nuclear factor NF-kappa-B p105 subunit (Homo sapiens) (P19838 whole entry, looked up): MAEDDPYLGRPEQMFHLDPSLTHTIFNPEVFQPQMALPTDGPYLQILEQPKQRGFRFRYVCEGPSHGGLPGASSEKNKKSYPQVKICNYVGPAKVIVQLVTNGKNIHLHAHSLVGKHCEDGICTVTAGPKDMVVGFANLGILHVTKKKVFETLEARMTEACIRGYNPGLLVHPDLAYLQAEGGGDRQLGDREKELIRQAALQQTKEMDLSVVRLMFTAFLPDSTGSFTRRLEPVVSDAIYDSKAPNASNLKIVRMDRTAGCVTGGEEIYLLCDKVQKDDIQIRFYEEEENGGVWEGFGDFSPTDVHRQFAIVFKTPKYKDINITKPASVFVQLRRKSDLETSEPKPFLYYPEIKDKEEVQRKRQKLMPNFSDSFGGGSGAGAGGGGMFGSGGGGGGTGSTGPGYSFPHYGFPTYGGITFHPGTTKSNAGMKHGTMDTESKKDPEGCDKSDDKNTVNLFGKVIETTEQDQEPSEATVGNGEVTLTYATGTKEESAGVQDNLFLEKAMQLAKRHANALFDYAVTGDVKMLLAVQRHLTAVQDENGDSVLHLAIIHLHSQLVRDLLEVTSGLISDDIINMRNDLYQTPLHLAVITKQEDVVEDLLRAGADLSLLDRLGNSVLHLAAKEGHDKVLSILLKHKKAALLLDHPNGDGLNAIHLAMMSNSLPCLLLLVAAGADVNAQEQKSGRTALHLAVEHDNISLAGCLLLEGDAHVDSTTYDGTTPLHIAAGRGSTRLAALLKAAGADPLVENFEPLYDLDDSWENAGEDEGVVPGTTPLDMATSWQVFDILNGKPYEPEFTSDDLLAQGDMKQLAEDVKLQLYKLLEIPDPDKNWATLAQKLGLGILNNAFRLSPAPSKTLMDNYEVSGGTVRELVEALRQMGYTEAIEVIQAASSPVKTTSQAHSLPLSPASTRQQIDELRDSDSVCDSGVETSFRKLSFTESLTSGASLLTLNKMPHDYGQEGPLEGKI
Sequence of Cellular tumor antigen p53 (Homo sapiens) (P04637 whole entry, looked up): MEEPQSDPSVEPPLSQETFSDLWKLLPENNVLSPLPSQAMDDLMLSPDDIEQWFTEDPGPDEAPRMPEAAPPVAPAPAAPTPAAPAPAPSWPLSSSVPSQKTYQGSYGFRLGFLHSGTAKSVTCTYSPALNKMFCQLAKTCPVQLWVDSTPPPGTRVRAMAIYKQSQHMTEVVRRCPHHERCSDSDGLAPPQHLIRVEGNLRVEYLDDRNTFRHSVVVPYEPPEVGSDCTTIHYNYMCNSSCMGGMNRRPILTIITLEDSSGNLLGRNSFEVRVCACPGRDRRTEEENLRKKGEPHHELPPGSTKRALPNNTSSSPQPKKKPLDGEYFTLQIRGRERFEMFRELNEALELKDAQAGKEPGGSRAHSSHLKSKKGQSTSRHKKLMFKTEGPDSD
Sequence of Nuclear factor erythroid 2-related factor 2 (Homo sapiens) (Q16236 whole entry, looked up): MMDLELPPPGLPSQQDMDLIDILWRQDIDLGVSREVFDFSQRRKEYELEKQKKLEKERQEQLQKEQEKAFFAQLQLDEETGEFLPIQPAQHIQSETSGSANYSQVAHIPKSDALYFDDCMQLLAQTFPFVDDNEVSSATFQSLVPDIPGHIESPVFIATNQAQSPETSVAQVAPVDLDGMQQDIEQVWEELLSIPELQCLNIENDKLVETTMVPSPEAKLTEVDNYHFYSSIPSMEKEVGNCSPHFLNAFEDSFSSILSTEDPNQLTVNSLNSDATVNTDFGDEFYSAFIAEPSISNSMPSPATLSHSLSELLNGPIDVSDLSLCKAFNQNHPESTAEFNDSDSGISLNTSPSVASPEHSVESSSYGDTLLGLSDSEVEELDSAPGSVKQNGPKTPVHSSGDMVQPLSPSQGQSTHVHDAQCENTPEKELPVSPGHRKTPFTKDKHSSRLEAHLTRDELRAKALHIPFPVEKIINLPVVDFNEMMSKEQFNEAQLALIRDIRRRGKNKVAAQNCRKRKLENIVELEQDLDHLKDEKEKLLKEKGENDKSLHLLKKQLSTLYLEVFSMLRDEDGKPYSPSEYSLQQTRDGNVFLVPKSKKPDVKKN
Sequence of Signal transducer and activator of transcription 3 (Homo sapiens) (P40763 whole entry, looked up): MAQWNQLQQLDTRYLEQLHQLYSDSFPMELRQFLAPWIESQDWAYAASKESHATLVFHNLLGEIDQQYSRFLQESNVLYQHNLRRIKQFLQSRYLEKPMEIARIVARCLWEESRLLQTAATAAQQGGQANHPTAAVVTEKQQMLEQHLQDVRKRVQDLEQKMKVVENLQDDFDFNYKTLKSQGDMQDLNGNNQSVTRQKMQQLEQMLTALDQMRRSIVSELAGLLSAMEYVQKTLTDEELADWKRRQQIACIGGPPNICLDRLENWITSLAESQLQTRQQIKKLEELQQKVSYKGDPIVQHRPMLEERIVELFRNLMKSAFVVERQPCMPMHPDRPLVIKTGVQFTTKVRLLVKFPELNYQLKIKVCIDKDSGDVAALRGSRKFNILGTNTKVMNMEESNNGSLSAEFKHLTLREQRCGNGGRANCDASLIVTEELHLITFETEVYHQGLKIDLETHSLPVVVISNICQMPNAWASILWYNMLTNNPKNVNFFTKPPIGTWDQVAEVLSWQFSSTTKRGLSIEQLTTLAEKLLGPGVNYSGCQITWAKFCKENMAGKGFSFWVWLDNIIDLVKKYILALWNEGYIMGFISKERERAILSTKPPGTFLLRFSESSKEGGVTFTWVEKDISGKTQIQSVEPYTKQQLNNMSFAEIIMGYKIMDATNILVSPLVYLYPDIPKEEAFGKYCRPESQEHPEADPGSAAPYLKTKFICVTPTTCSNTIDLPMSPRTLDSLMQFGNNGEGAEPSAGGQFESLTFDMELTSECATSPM

With `CC(O)CC(C)(C)O` (stereo unspecified), the result in [1], in [2], in assay [3], in [4], in [5] and in assay [6] was inactive. For the same molecule, the molecule was classed as inactive in [7], in assay [8], in assay [9], in [10], in [11] and in assay [12]. Moreover, the outcome was “inactive” in assay [13]; “inactive” in [14]; “inactive” with TIMP1, TIMP1 (gene 7076); “inactive” in assay [15]; “inactive” in [16]; “inactive” in assay [17]. Besides, the call in assay [18] and in [19] was inactive.
A word on the AC50: it is the concentration at which the activity in the assay is half-maximal. In the case of `O=C(O)Cn1c(=O)n(Cc2ccc(Br)cc2F)c(=O)c2ccc(Cl)cc21`, the call in [1], in assay [2], in [3], in assay [4], in [5] and in [8] was inactive. Further, the outcome in assay [9] was “inactive”; in [11], “inactive”; in [12] it was “inactive”; in [13], “inactive”; in [14], “inactive”; with TIMP1, TIMP1 (gene 7076), “inactive”. Further, the call in assay [15], in assay [17] and in assay [19] was inactive. The AC50 was 38.8 µM (active) in [6], 10.3 µM (active) in assay [16] and 17.7 µM (active) in assay [18].
On to `NC(=O)c1nc(-c2cccc(-c3cc(F)ccc3OCC(F)(F)C(F)(F)F)c2)n[nH]1`, for which the AC50 in assay [2] was 82.8 µM (active); in assay [4], 80.5 µM (active); in assay [5], 15.8 µM (active); in assay [7], 78.2 µM (active); in assay [13], 91.2 µM (active); in the assay with TIMP1, TIMP1 (gene 7076), 83.2 µM (active). Further, the AC50 was 15.8 µM (active) in assay [18] and 50 µM (active) in [19]. For the same molecule, the call in assay [3], in assay [8], in [9], in assay [10], in [11] and in assay [12] was inactive. For the same molecule, the result in assay [14], in assay [15], in [16] and in assay [17] was inactive.
